Measured values: PubChem BioAssay AID1053193 (Broad Institute, 2014)
Active and inactive are the calls of the source.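 How the source made its calls: active means cell killing, with a fitted half-maximal concentration at or below twice the top valid dose tested; inconclusive means flat curve losing 30 to 70% signal, or unreliable fit; inactive means effect in the rising direction, plus the rest.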

Assay: A549 cell cytotoxicity, dose response, cytotoxicity control, CellTiter-Glo luminescence, 72 h, dry powder (AID 1053193)
Conditions: A549 viability, CellTiter-Glo ATP luminescence; series mostly up to 50 µM; activity change, negative = cytotoxicity: at the top concentration

| Compound | activity change, negative = cytotoxicity |
| --- | --- |
| OCc1ccc(-c2nn(Cc3ccccc3)c3ccccc23)o1 | -2.1% (inactive) |
| Cc1cc2cc(CNC(=O)Nc3ccc(Cl)c(Cl)c3)ccc2n1C | -11.5% (inactive) |
| Cc1ccc(CSc2nc3[nH]ncc3c(=O)[nH]2)cc1 | -17.7% (inactive) |
| CCc1cccc2c1NC1(CCCC1)CC2C (stereo not given) | -3.12% (inactive) |
| CCc1ccc(-n2c(=S)sc3c(=O)n(-c4ccccc4C)c(SCC(=O)O)nc32)cc1 | -11.7% (inactive) |
| Cc1cc(C)c(S(=O)(=O)NCCn2c(C)cc3ccccc32)c(C)c1 | -0.395% (inactive) |
| O=C(O)C1CCN(c2nc(-c3ccccc3)c3cc(Br)ccc3n2)CC1 | -2.6% (inactive) |
| CNc1ccccc1C(C)(C)c1cc(-c2cccc(OC)c2)no1 | -0.576% (inactive) |
| Cc1cccc(NC(=O)NCc2ccc3c(c2)cc(C)n3C)c1 | -12.5% (inactive) |
| Cc1cc2ccccc2n1CCNC(=O)COc1ccc2ccccc2c1 | -0.685% (inactive) |
| Cc1ccc(S(=O)(=O)NCc2ccc3c(c2)cc(C)n3C)cc1 | -4.57% (inactive) |
| Cc1cc2cc(CNC(=O)Nc3cccc(Cl)c3)ccc2n1C | -10.6% (inactive) |
| COc1cc(CC2C(=O)Nc3ccccc32)cc(C)c1O (stereo not given) | -4.45% (inactive) |
| O=C(c1c(F)cccc1F)N(Cc1ccccc1)Cc1ccccc1 | -6.22% (inactive) |
| COc1ccc(Nc2ccccc2N)cc1 | -1.42% (inactive) |
